The full ranking holds about 68,000 sequences; the median of “fluorescence intensity (a.u.)” is about 9,100, and the highest 2% start at about 16,000. This excerpt belongs to a sample that is enriched for the highest values.
Each sequence was assayed against OsWRKY34 (Oryza sativa, UniProt Q0JBA9 1-250) (assay: protein-binding microarray (RPBM); PBS, 2% BSA, 51.3 ng/ul salmon testes DNA, 50 uM zinc acetate, 200 nM TF, 25 C, 1 h; high values mean tight binding). Conditions: protein: recombinant; tags: N-terminal polyhistidine and DsRed monomer fusion (pET32a); label: CyDye5-dUTP incorporated in the synthesized complementary strand; 3' TTTTT single-stranded linker to array surface; dsDNA, one strand shown.
Summary of the method: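 A custom Agilent array was converted to double-stranded form by primer extension with Cy5-dUTP and blocked with 2% BSA. Protein at 200 nM in PBS with 2% BSA, salmon testes DNA and 50 µM zinc acetate was applied for 1 h at 25 °C, followed by washing. The proteins were polyhistidine–DsRed N-terminal fusions of transcription factors, expressed in E. coli BL21-CodonPlus and Ni–NTA-purified. The binding signal is per-feature fluorescence intensity (arbitrary units) from an Axon 4000B scanner.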

Sequence of OsWRKY34 (Q0JBA9 entry or part of it): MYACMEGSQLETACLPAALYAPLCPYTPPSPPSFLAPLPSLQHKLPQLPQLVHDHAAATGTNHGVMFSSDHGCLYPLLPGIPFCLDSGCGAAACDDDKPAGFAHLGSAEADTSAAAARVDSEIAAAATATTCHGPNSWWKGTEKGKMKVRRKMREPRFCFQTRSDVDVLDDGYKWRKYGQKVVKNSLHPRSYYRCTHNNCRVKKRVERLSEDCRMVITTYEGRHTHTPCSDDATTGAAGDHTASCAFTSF

Sequence | binding signal
GGGGTTCGTTTTGTTTCTTGACACACGCTTGAGTCTTATTCGGAGTCACCTAGTGCAG | 16900 fluorescence intensity (a.u.)
GCCTTTTTAACTTGTGCGACCGGTGTTCCGGGATTTTGGGCGGAGTCACCTAGTGCAG | 10900 fluorescence intensity (a.u.)
AGCGCTACTCCACATCTGTTTGCTCGTGCTCTCCGGATCTCGGAGTCACCTAGTGCAG | 8550 fluorescence intensity (a.u.)
CCTCGCTCCTCCTCGTCGCAGATCGATCTCAAACCTTCAGCGGAGTCACCTAGTGCAG | 8730 fluorescence intensity (a.u.)
CGGTTCTTGTCGTAGAAAGCTCCGTGTTATCGTTTATATTCGGAGTCACCTAGTGCAG | 8090 fluorescence intensity (a.u.)
GCCTCGCCCTCGCGTCGTCACCTCTCGCCATGGCCCACTACGGAGTCACCTAGTGCAG | 9950 fluorescence intensity (a.u.)
GAATGGTCAAACACGTACTAAAAAAGTCAACGGTGTCAAACGGAGTCACCTAGTGCAG | 17500 fluorescence intensity (a.u.)
GTGGGGTTTTCGATGGTGTTTCATTCTTTTTCTCAATGTACGGAGTCACCTAGTGCAG | 20300 fluorescence intensity (a.u.)
AGCTGGTCATATTCTATGTTGATTATCTTCATGGTATGAACGGAGTCACCTAGTGCAG | 9730 fluorescence intensity (a.u.)
CACCGCCGAACGCACGATTTCTTCCCGACGCTGTCACTTGCGGAGTCACCTAGTGCAG | 8190 fluorescence intensity (a.u.)
GGAGTATATAAATATATATATTAAATACAACTCTAGACTACGGAGTCACCTAGTGCAG | 26700 fluorescence intensity (a.u.)
TCCGCTCGTTCCTCTCCCGACGAGGGTGGGTGGGGTGGGGCGGAGTCACCTAGTGCAG | 22700 fluorescence intensity (a.u.)
CTAGCTGAAGACTTGTGCATGCAGTTTACACCTTTTATCTCGGAGTCACCTAGTGCAG | 9280 fluorescence intensity (a.u.)
TCTTTGCAGGTCACTTCCGGGTGCTTCACATTCCGGTTAACGGAGTCACCTAGTGCAG | 8890 fluorescence intensity (a.u.)
GTTTGACATGCAGACTTGATTCTATCACCTATAGCATCTGCGGAGTCACCTAGTGCAG | 28100 fluorescence intensity (a.u.)
GAATCATGAGTTGGTTGGGTTGGCATTAAACTGTTTTGAGCGGAGTCACCTAGTGCAG | 12100 fluorescence intensity (a.u.)
TCGTAGGGTGCGGGGTGGCTGCCTGTCTCCTTCGCCTCGCCGGAGTCACCTAGTGCAG | 9680 fluorescence intensity (a.u.)
TGGAGGAGGGGAGGCCGGGGATTGTTTTTATAGGGGAGGGCGGAGTCACCTAGTGCAG | 30500 fluorescence intensity (a.u.)
AACCCGTTCACACACATTGTCAGGGACCAGCTCATTACTTCGGAGTCACCTAGTGCAG | 10400 fluorescence intensity (a.u.)
AACTCATCTGACAGTGATCCATCGTCCTTTTTCTTTGACTCGGAGTCACCTAGTGCAG | 10100 fluorescence intensity (a.u.)
TATGTTCATTTCCTTATTTGCCTCTCGTCATGTCTCTTGACGGAGTCACCTAGTGCAG | 10200 fluorescence intensity (a.u.)
CTCGTCTGTTTTGTTTTCCCCTCCGACTCCGACTCCGATCCGGAGTCACCTAGTGCAG | 8180 fluorescence intensity (a.u.)
TGCTTTTGTATTTTTTTTGCTGTGTATATATCATAAACTTCGGAGTCACCTAGTGCAG | 8550 fluorescence intensity (a.u.)

Sequence | binding signal
CCCAACCTCGCCGTCGCCGTCGCCGTCGCCGCCGTCTCCGCGGAGTCACCTAGTGCAG | 10000 fluorescence intensity (a.u.)
ACATATTGGTTGACTTTTTGCCGGGTCCACCGATTGGCACCGGAGTCACCTAGTGCAG | 17700 fluorescence intensity (a.u.)
AACACTCACATCAAGTCATCAACCGACCTTGTCAAGTCAACGGAGTCACCTAGTGCAG | 10600 fluorescence intensity (a.u.)
CTGCGTTTATTTGGGTTTATTTGGGGCTGAGAGAGTACATCGGAGTCACCTAGTGCAG | 13800 fluorescence intensity (a.u.)
GGGTTTGGGTTTTTAGGTTTGGGGAGTTGGGCTGTGTTTACGGAGTCACCTAGTGCAG | 22100 fluorescence intensity (a.u.)
TGCTCTCTCTCGTGTGGTCTGGTCCGCGCGCTCGTGTATACGGAGTCACCTAGTGCAG | 9150 fluorescence intensity (a.u.)
TTTCCGTACTAAATTTTGTTCATTCGTTTTATTTATTTTTCGGAGTCACCTAGTGCAG | 17100 fluorescence intensity (a.u.)
ACTCCAGCATGATCCACAACACCACTCACCTCATGATTTTCGGAGTCACCTAGTGCAG | 8770 fluorescence intensity (a.u.)
TCCCAAACCCCGCGCCGCCTCTTACCGCTTCGCGTCAGCTCGGAGTCACCTAGTGCAG | 8490 fluorescence intensity (a.u.)
GCTTTTCTTCCTCGACAAGGCCGCCTGCACCACCGTCTCCCGGAGTCACCTAGTGCAG | 10500 fluorescence intensity (a.u.)
CGCTGTTCAGACGTTGACTCTCGTTGTTTTTATAGTTTTTCGGAGTCACCTAGTGCAG | 14600 fluorescence intensity (a.u.)
TTTTTAATAGATAACGTCGTTGACTTTTTCTCACATGTTTCGGAGTCACCTAGTGCAG | 25600 fluorescence intensity (a.u.)
TCTTCTTCTTGTTGTTCTTGTTCTTTCTTCTTCCCCTTTTCGGAGTCACCTAGTGCAG | 18800 fluorescence intensity (a.u.)
TTTTCTATACTGTATTTTGTGTCATTTTCAATCATTGATTCGGAGTCACCTAGTGCAG | 14400 fluorescence intensity (a.u.)
TTACTATACTATTAATATCTGATCACACCTGTCATACACACGGAGTCACCTAGTGCAG | 9710 fluorescence intensity (a.u.)
CCTCTCACTGCTAGTGCCCCACACCGTTCTTCGCTGCCCACGGAGTCACCTAGTGCAG | 11800 fluorescence intensity (a.u.)
ACTCCTACAGTAGTGACTTGAGTAGCGCTTCTTTTTTCCACGGAGTCACCTAGTGCAG | 9440 fluorescence intensity (a.u.)
GCCCCGAGCCGAGACCGCTGGATAATGCAGCGCTTCTTACCGGAGTCACCTAGTGCAG | 20100 fluorescence intensity (a.u.)
CGATCGGAGGAGGAGGCGGCGGGGAGGGAGGAGGAGGATGCGGAGTCACCTAGTGCAG | 10800 fluorescence intensity (a.u.)
GCTTGGATTTTTTTTGTTGCTTTTGGTTGTTGTGATCCCTCGGAGTCACCTAGTGCAG | 11800 fluorescence intensity (a.u.)
AACCTCTACTGCTCCATATATTTTCTTTCTGTCAGCCCATCGGAGTCACCTAGTGCAG | 11200 fluorescence intensity (a.u.)
CATGTGTGGTGAGCATATTTGTTTGTACTGTTGTATTTTACGGAGTCACCTAGTGCAG | 9560 fluorescence intensity (a.u.)

From PMC7819943, “Rice protein-binding microarrays: a tool to detect cis-acting elements near promoter regions in rice”
